# Source: PubChem BioAssay (EPA / NIEHS)
# Several values for one entry are separate records, joined by “and”; a condition that tells them apart may be missing. Identical values can stand only once. Results filed as inconclusive are left out. Where a structure was tested more than once in an assay, its records may differ in their call. Activity calls are given as the source filed them. How the source made its calls: active means hit-call score of the fitted dose curve at least 0.9, where 1 is the maximum; inconclusive means response in the unintended direction; inactive means score below 0.9.
# Assays:
# [1] = biological target: bovine Gamma-Aminobutyric Acid Type A Receptor BDZ, alpha 5 site (GABARa5), GABRA5 (gene 523515) (UniProt Q08E50); assay: NVS_LGIC_bGABARa5: NovaScreen (NVS) Ligand-Gated Ion Channel Assay for bovine Gamma-Aminobutyric Acid Type A Receptor BDZ, alpha 5 site (GABARa5) (AID 2283323)
# Summary of the method: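 Radioligand competitive displacement binding on bovine hippocampal membranes, read 1 hr after dosing by filter-based scintillation counting. Primary screen at 25 uM in duplicate; actives (e.g. ≥30% inhibition) then run in concentration-response up to 50 uM.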
# [2] = biological target: rat Glutamate, AMPA Site (AMPA), Gria1 (gene 50592) (UniProt P19490); assay: NVS_LGIC_rAMPA: NovaScreen (NVS) Ligand-Gated Ion Channel Assay for rat Glutamate, AMPA Site (AMPA) (AID 2283324)
# Summary of the method: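 Rat forebrain membranes; radioligand binding read 1 h after dosing by filtration and scintillation counting. Duplicate single-point screen at 25 uM, then concentration-response to 50 uM for threshold hits (e.g. 30% inhibition); loss of signal vs DMSO.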
# [3] = biological target: rat Oxytocin Receptor (OXT), Oxtr (gene 25342) (UniProt P70536); assay: NVS_GPCR_rOXT: NovaScreen (NVS) G Protein-Coupled Receptor Assay for rat Oxytocin Receptor (OXT) (AID 2283330)
# Summary of the method: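 Radioligand displacement on rat uterine membranes, 1 h incubation, filter-based scintillation counting. Chemicals were screened in duplicate at 25 uM, and those passing threshold were retested in concentration-response up to 50 uM. Loss of binding was fitted versus DMSO.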
# [4] = biological target: rat Vasopressin 1 Receptor (V1), Avpr1a (gene 25107) (UniProt P30560); assay: NVS_GPCR_rV1: NovaScreen (NVS) G Protein-Coupled Receptor Assay for rat Vasopressin 1 Receptor (V1) (AID 2283316)
# Summary of the method: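 Radioligand binding on rat liver membranes, 1.5 h incubation, filter-based scintillation counting. Single 25 uM screen in duplicate; chemicals meeting threshold (e.g. 30% inhibition) run in concentration-response up to 50 uM.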
# [5] = biological target: rat Opioid Receptor, Non-selective Binding, Oprm1 (gene 25601) (UniProt P33535); assay: NVS_GPCR_rOpiate_NonSelective: NovaScreen (NVS) G Protein-Coupled Receptor Assay for rat Opioid Receptor, Non-selective Binding (AID 2283318)
# Summary of the method: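 Rat forebrain membranes, cell-free radioligand binding with filter-based scintillation counting, read 1.5 h after dosing. Primary screen in duplicate at 25 uM; actives retested in concentration series. Loss of signal versus DMSO baseline scored.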
# [6] = biological target: Sodium channel protein type 1 subunit alpha (Rattus norvegicus) (UniProt P04774); assay: NVS_IC_rNaCh_site2: NovaScreen (NVS) Ion Channel Assay for rat Sodium Channel, Site 2 (NaCh) (AID 2283322);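 further: hit means loss of radioligand binding signal relative to DMSO so AC50 marks displacement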
# Summary of the method: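 Membranes: rat forebrain. Format: competitive radioligand displacement, filter separation, scintillation readout, 1 h exposure. Primary screen in duplicate at 25 uM; actives retested in concentration series.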
# [7] = biological target: human Peripheral-type Benzodiazepine Receptor (PBR), TSPO (gene 706) (UniProt P30536); assay: NVS_MP_hPBR: NovaScreen (NVS) Membrane Protein Assay for human Peripheral-type Benzodiazepine Receptor (PBR) (AID 2283331);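 further: hits reduce radioligand binding relative to DMSO baseline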
# Summary of the method: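 Human colonic cell membranes were incubated with test chemical for 1 hour; radioligand binding was measured by filter-based scintillation counting. Primary screen ran in duplicate at 25 uM, with actives followed in concentration series; loss of signal versus DMSO baseline.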
# [8] = biological target: rat Peripheral-type Benzodiazepine Receptor (PBR), Tspo (gene 24230) (UniProt P16257); assay: NVS_MP_rPBR: NovaScreen (NVS) Membrane Protein Assay for rat Peripheral-type Benzodiazepine Receptor (PBR) (AID 2283335)
# Summary of the method: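 Radioligand displacement, rat kidney membrane prep, 1 h exposure, filter-based scintillation read; DMSO baseline, loss-of-signal scored. Primary screen at 25 uM in duplicate, actives followed up in concentration series.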
# [9] = biological target: Voltage-dependent N-type calcium channel subunit alpha-1B (Rattus norvegicus) (UniProt Q02294); assay: NVS_IC_rCaChN: NovaScreen (NVS) Ion Channel Assay for rat Calcium Channel, Type N (CaChN) (AID 2283317)
# [10] = biological target: bovine Gamma-Aminobutyric Acid Type A Receptor BDZ, alpha 1 site (GABARa1), GABRA1 (gene 780973) (UniProt P08219); assay: NVS_LGIC_bGABARa1: NovaScreen (NVS) Ligand-Gated Ion Channel Assay for bovine Gamma-Aminobutyric Acid Type A Receptor BDZ, alpha 1 site (GABARa1) (AID 2283321)
# Summary of the method: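 Radioligand competition binding on bovine cortical membranes, 0.75 h, filter-based scintillation counting. Primary single concentration 25 uM in duplicate; actives rerun in concentration-response to 50 uM max. Loss of signal fitted versus DMSO.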
# [11] = NVS_IC_rCaDHPRCh_L: NovaScreen (NVS) Ion Channel Assay for rat Calcium Channel, Type L, Dihydropyridine Site (CaDHPRCh_L) (AID 2283320)
# Summary of the method: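 Radioligand binding to dihydropyridine site on rat cortical membranes, filter-based scintillation counting, 1 h after dosing. Screened in duplicate at 25 uM; actives rerun in concentration-response up to 50 uM. Loss of signal versus DMSO baseline.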
# [12] = biological target: rat Gamma-Aminobutyric Acid Type A Receptor, Non-Selective (GABAR-NonSelective), Gabra1 (gene 29705) (UniProt P62813); assay: NVS_LGIC_rGABAR_NonSelective: NovaScreen (NVS) Ligand-Gated Ion Channel Assay for rat Gamma-Aminobutyric Acid Type A Receptor, Non-Selective (GABAR-NonSelective) (AID 2283326)
# Summary of the method: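 Radioligand displacement on rat whole-brain extract, 1 h, filter scintillation readout; signal loss fitted versus DMSO. Primary screen in duplicate at 25 uM; hits (e.g. ≥30% inhibition) retested in concentration-response up to 50 uM.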
# [13] = biological target: Voltage-gated inwardly rectifying potassium channel KCNH2 (Homo sapiens) (UniProt Q12809); assay: NVS_IC_hKhERGCh: NovaScreen (NVS) Ion Channel Assay for human Potassium Channel ERG (KhERGCh) (AID 2283333)
# Summary of the method: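 Cell-free radioligand competition binding on hERG protein extracted from CHO cells, read by filter-based scintillation counting 0.75 h after dosing. Primary screen at 25 uM in duplicate, actives followed in concentration series. Signal loss fitted versus DMSO.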
# human Peripheral-type Benzodiazepine Receptor (PBR), TSPO (gene 706), sequence (P30536 whole entry, looked up): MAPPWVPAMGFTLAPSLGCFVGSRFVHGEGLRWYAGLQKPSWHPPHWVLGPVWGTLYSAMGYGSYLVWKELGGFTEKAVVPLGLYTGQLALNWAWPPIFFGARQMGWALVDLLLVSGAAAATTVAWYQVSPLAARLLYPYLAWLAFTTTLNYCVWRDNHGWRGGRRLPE
# rat Vasopressin 1 Receptor (V1), Avpr1a (gene 25107), sequence (P30560 whole entry, looked up): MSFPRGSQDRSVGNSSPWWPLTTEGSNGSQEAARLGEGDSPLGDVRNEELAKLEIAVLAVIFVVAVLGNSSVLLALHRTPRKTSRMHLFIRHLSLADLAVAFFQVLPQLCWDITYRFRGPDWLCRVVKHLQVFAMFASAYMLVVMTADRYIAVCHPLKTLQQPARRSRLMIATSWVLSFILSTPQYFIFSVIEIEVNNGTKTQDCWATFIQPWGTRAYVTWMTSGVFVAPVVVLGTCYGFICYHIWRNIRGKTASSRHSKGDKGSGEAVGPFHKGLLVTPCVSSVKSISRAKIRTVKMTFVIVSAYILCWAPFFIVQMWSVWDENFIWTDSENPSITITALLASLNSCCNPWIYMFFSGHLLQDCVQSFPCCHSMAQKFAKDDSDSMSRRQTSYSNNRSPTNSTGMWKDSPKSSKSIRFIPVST
# rat Peripheral-type Benzodiazepine Receptor (PBR), Tspo (gene 24230), sequence (P16257 whole entry, looked up): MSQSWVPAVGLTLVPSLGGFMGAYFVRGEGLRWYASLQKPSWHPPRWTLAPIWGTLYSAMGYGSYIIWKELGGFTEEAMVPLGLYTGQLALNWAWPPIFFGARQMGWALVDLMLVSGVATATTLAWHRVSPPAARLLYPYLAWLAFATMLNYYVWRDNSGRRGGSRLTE
# rat Opioid Receptor, Non-selective Binding, Oprm1 (gene 25601), sequence (P33535 whole entry, looked up): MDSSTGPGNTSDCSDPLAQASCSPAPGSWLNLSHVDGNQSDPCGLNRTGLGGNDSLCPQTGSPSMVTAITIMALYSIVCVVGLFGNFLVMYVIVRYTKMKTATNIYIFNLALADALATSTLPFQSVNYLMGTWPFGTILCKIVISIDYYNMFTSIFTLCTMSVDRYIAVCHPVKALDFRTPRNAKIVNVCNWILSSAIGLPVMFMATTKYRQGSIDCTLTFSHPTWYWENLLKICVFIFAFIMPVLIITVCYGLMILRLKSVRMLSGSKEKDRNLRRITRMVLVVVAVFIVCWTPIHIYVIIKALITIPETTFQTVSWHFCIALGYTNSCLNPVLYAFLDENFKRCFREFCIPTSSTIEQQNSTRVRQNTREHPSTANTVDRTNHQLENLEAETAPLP
# rat Glutamate, AMPA Site (AMPA), Gria1 (gene 50592), sequence (P19490 whole entry, looked up): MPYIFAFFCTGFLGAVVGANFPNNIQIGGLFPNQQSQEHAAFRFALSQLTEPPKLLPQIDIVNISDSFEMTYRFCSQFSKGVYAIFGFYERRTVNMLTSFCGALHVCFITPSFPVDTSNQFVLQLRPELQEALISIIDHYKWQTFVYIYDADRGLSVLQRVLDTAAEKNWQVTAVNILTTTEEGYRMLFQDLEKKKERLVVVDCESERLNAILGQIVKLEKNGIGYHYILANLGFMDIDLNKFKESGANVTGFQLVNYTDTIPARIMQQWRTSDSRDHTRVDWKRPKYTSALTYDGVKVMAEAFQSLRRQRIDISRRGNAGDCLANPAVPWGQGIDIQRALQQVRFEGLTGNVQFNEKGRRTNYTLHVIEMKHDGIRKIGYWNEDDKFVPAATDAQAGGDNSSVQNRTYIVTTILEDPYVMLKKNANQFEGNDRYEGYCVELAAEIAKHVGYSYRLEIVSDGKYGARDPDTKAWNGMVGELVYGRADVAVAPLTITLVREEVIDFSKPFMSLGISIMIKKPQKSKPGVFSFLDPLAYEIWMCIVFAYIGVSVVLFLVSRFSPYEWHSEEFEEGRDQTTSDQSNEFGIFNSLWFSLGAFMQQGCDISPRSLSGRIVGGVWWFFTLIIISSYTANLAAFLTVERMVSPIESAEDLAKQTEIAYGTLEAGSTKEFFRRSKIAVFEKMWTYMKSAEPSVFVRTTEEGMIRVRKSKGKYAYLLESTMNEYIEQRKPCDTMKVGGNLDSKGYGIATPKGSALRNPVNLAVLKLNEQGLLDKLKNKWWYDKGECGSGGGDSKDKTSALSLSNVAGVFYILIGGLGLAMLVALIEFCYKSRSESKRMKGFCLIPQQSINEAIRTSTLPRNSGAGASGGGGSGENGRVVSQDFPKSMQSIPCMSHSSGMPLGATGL
# bovine Gamma-Aminobutyric Acid Type A Receptor BDZ, alpha 5 site (GABARa5), GABRA5 (gene 523515), sequence (Q08E50 whole entry, looked up): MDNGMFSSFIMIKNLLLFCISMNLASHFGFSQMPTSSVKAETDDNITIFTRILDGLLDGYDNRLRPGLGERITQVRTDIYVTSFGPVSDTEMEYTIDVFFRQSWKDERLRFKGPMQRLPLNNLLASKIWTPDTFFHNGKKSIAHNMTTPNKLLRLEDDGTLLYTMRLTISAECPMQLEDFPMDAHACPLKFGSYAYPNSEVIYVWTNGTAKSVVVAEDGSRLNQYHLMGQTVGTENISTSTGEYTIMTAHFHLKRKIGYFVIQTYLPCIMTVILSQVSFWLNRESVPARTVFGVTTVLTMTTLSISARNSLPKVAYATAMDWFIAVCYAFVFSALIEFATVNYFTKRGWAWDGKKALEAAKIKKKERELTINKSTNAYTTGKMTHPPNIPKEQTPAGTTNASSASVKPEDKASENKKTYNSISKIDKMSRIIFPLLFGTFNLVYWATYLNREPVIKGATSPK
# Voltage-gated inwardly rectifying potassium channel KCNH2 (Homo sapiens), sequence (Q12809 whole entry, looked up): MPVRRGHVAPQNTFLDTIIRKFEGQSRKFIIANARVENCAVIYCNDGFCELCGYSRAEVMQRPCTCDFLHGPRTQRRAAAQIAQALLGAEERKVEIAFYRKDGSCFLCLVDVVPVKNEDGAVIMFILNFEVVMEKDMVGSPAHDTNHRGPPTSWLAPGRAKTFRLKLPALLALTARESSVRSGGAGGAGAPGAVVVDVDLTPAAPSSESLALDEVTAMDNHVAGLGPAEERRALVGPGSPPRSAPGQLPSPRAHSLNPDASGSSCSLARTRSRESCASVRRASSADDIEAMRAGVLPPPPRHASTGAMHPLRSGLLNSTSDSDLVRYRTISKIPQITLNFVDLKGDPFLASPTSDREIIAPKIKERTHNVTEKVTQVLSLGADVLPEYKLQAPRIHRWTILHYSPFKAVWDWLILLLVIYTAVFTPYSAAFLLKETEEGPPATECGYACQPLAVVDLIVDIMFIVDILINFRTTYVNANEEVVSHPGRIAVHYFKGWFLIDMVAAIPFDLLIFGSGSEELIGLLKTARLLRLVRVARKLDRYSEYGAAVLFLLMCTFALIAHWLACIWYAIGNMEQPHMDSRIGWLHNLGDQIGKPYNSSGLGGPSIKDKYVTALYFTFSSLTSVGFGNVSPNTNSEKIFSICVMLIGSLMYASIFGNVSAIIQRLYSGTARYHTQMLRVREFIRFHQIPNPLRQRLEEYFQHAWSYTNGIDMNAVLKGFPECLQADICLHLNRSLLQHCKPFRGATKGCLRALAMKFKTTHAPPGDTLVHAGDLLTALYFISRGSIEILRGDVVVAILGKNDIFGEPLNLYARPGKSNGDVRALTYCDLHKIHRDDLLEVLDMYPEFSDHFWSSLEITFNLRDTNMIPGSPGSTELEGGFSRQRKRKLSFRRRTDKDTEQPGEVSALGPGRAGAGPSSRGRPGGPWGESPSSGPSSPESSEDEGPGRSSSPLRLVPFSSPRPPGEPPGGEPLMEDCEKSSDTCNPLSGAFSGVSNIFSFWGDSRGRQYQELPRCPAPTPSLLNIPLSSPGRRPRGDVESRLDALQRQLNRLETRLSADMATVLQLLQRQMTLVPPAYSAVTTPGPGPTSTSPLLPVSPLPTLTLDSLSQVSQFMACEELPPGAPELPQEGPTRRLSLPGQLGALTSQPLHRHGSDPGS
# rat Gamma-Aminobutyric Acid Type A Receptor, Non-Selective (GABAR-NonSelective), Gabra1 (gene 29705), sequence (P62813 whole entry, looked up): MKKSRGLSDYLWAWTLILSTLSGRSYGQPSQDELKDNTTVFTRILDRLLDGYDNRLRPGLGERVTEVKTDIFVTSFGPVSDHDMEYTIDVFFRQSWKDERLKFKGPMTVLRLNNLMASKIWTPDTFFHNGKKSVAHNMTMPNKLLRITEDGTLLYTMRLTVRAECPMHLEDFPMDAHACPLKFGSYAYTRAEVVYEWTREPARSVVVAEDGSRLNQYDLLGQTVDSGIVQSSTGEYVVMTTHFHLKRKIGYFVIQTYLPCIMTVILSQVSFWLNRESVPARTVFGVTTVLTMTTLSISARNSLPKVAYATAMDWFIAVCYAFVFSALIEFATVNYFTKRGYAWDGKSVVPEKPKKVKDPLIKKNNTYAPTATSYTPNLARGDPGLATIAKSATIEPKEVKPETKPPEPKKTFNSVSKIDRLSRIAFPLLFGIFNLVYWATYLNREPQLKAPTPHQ
# bovine Gamma-Aminobutyric Acid Type A Receptor BDZ, alpha 1 site (GABARa1), GABRA1 (gene 780973), sequence (P08219 whole entry, looked up): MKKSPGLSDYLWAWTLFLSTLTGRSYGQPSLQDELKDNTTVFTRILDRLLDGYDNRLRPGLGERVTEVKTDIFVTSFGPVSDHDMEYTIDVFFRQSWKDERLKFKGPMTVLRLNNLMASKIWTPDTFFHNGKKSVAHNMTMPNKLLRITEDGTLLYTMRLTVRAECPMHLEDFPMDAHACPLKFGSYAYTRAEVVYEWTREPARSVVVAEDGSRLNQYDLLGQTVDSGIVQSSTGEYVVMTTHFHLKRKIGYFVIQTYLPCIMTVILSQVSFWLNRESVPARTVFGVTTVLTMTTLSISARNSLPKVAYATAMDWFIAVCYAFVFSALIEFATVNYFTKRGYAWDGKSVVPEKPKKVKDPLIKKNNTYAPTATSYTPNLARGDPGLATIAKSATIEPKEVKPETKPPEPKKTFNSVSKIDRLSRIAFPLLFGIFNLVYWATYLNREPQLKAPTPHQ
# rat Oxytocin Receptor (OXT), Oxtr (gene 25342), sequence (P70536 whole entry, looked up): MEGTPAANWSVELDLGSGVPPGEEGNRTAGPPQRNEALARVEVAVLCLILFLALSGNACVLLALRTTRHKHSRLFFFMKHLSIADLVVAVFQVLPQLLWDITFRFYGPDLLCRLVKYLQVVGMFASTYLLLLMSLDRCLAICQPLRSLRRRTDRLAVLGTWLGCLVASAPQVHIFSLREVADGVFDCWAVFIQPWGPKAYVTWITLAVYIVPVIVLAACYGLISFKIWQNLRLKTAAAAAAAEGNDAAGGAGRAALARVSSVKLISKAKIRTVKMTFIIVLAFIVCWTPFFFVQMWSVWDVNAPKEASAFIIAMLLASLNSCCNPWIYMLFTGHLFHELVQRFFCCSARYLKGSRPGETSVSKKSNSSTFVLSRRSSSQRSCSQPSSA
structure (smiles),measurement,setting,value
O=C(Nc1ccccc1)Nc1cnns1,AC50,[1],7.77 µM (active)
same,outcome,[2],inactive
same,outcome,[3],inactive
Oc1cc(Cl)ccc1Oc1ccc(Cl)cc1Cl,AC50,[4],3.23 µM (active) and 12.1 µM (active)
same,outcome,[5],inactive
same,outcome,[6],inactive
same,outcome,[7],inactive
same,AC50,[8],5.64 µM (active) and 25.5 µM (active) and 9.13 µM (active)
same,outcome,[8],inactive
N#Cc1c(Cl)c(Cl)c(Cl)c(C#N)c1Cl,outcome,[9],inactive
same,AC50,[7],9.01 µM (active)
CC(C)N(C(=O)COc1nnc(C(F)(F)F)s1)c1ccc(F)cc1,AC50,[10],14.2 µM (active)
same,AC50,[7],0.27 µM (active)
same,AC50,[8],24.8 nM (active)
CCCN(CCOc1c(Cl)cc(Cl)cc1Cl)C(=O)n1ccnc1,AC50,[4],6.02 µM (active)
same,AC50,[5],14.8 µM (active)
same,outcome,[11],inactive
same,AC50,[6],14.3 µM (active)
same,outcome,[12],inactive
same,AC50,[7],2.59 µM (active)
same,AC50,[13],8.01 µM (active)
same,AC50,[8],53.9 nM (active)
